# Many of the other results were omitted from the sample, so the strongest signals are more common in it than they were.
# B1: Pbx2CASH domain (Cryptococcus neoformans) (protein)
# chain: GIPGPNRLYRLSGPIIFTAADQEIATYGYPTGSERAVLRVEGRNTATAIQGDCRRCARVSVKNLVVDGNRKKLGRMRDFQLATGLVVLGGNEGQSIQNSWIKNPRGFTAIHIREGDKLQCSGARVEKNEIGPVGEEYDPEKDGDDPEMSPLGRPLADGVSIACRDSFIRDNTFRDNTDAAIVVYCSPGTLIHA
# Assays:
# Experiment in all cases: glycan array binding signal (z-score within array); higher = stronger binding
# Conditions in all cases: glycan notation: IUPAC condensed, linker removed
# [1] = target: Fuc(a1-2)Gal(b1-3)GalNAc(b1-4)[Neu5Ac(a2-3)]Gal(b1-4)Glc
# Outline: (§1)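 Glycan array data came from 3228 arrays in the Consortium for Functional Glycomics database, and only arrays with an available protein sequence were kept. Glycan names were put into IUPAC-condensed notation, and columns mapping to the same glycan were averaged. The binding signal is a within-array Z-score, averaged across arrays of one protein sequence run at different concentrations or buffers and across linkers. A negative Z-score can be read as non-binding.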
# [2] = target: Fuc(a1-2)Gal(b1-3)[Fuc(a1-4)]GlcNAc(b1-2)Man(a1-3)[Fuc(a1-2)Gal(b1-3)[Fuc(a1-4)]GlcNAc(b1-2)Man(a1-3)]Man(b1-4)GlcNAc(b1-4)GlcNAc
# Outline: as §1
# [3] = target: Fuc(a1-2)Gal(b1-3)[Fuc(a1-4)]GlcNAc(b1-3)[Gal(b1-4)GlcNAc(b1-6)]Gal(b1-4)Glc
# Outline: as §1
# [4] = target: Fuc(a1-2)Gal(b1-4)GlcNAc(b1-2)Man(a1-3)[Fuc(a1-2)Gal(b1-4)GlcNAc(b1-2)Man(a1-6)]Man(b1-4)GlcNAc(b1-4)[Fuc(a1-6)]GlcNAc
# Outline: as §1
# [5] = target: Fuc(a1-2)Gal(b1-4)[Fuc(a1-3)]GlcNAc(b1-3)GalNAc
# Outline: as §1
# [6] = target: Fuc(a1-2)Gal(b1-4)[Fuc(a1-3)]GlcNAc(b1-3)[Neu5Ac(a2-6)Gal(b1-4)GlcNAc(b1-6)]Gal(b1-4)Glc
# Outline: as §1
# [7] = target: Fuc(a1-2)[Gal(a1-3)]Gal(b1-4)[Fuc(a1-3)]GlcNAc
# Outline: as §1
# [8] = target: Fuc(a1-2)[GalNAc(a1-3)]Gal(b1-4)GlcNAc(b1-2)Man(a1-3)[Fuc(a1-2)[GalNAc(a1-3)]Gal(b1-4)GlcNAc(b1-2)Man(a1-6)]Man(b1-4)GlcNAc(b1-4)[Fuc(a1-6)]GlcNAc
# Outline: as §1
# [9] = target: Fuc(a1-2)[GalNAc(a1-3)]Gal(b1-4)[Fuc(a1-3)]GlcNAc(b1-3)GalNAc
# Outline: as §1
# Fuc(a1-3)GlcNAc = target: Fuc(a1-3)GlcNAc
# Outline: as §1
# [10] = target: Fuc(a1-3)[Gal(b1-4)]GlcNAc(b1-2)Man(a1-3)[Fuc(a1-3)[Gal(b1-4)]GlcNAc(b1-2)Man(a1-6)]Man(b1-4)GlcNAc(b1-4)GlcNAc
# Outline: as §1
# Gal(a1-3)Gal(b1-3)GlcNAc = target: Gal(a1-3)Gal(b1-3)GlcNAc
# Outline: as §1
# [11] = target: Gal(a1-3)Gal(b1-3)GlcNAc(b1-2)Man
# Outline: as §1
# [12] = target: Gal(a1-3)Gal(b1-3)[Fuc(a1-4)]GlcNAc(b1-2)Man(a1-3)[Gal(a1-3)Gal(b1-3)[Fuc(a1-4)]GlcNAc(b1-2)Man(a1-6)]Man(b1-4)GlcNAc(b1-4)GlcNAc
# Outline: as §1
# [13] = target: Gal(a1-3)Gal(b1-4)GlcNAc(b1-2)Man(a1-3)[Gal(a1-3)Gal(b1-4)GlcNAc(b1-2)Man(a1-6)]Man(b1-4)GlcNAc(b1-4)GlcNAc
# Outline: as §1
# [14] = target: Gal(a1-3)Gal(b1-4)GlcNAc(b1-6)GalNAc
# Outline: as §1
# Gal(b1-2)Gal = target: Gal(b1-2)Gal
# Outline: as §1
# [15] = target: Gal(b1-3)GlcNAc(b1-3)Gal(b1-4)GlcNAc(b1-2)[Gal(b1-3)GlcNAc(b1-3)Gal(b1-4)GlcNAc(b1-6)]Man(a1-6)[Gal(b1-3)GlcNAc(b1-3)Gal(b1-4)GlcNAc(b1-2)Man(a1-3)]Man(b1-4)GlcNAc(b1-4)[Fuc(a1-6)]GlcNAc
# Outline: as §1
# [16] = target: Gal(b1-3)GlcNAc(b1-3)GalNAc
# Outline: as §1
# [17] = target: Gal(b1-3)[Fuc(a1-4)]GlcNAc(b1-2)Man(a1-3)[Gal(b1-3)[Fuc(a1-4)]GlcNAc(b1-2)Man(a1-6)]Man(b1-4)GlcNAc(b1-4)[Fuc(a1-6)]GlcNAc
# Outline: as §1
# [18] = target: Gal(b1-3)[Fuc(a1-4)]GlcNAc(b1-6)GalNAc
# Outline: as §1
# [19] = target: Gal(b1-3)[Neu5Ac(a2-6)]GlcNAc(b1-4)Gal(b1-4)Glc
# Outline: as §1
# [20] = target: Gal(b1-4)GlcNAc(b1-2)Man(a1-3)[Gal(b1-4)GlcNAc(b1-2)Man(a1-6)]Man(b1-4)GlcNAc(b1-4)[Fuc(a1-6)]GlcNAc
# Outline: as §1
# [21] = target: Gal(b1-4)GlcNAc(b1-2)[Gal(b1-4)GlcNAc(b1-4)]Man(a1-3)[GlcNAc(b1-4)][Gal(b1-4)GlcNAc(b1-2)[Gal(b1-4)GlcNAc(b1-6)]Man(a1-6)]Man(b1-4)GlcNAc(b1-4)GlcNAc
# Outline: as §1
# [22] = target: Gal(b1-4)GlcNAc(b1-2)[Gal(b1-4)GlcNAc(b1-6)]Man(a1-6)[Gal(b1-4)GlcNAc(b1-2)Man(a1-3)]Man(b1-4)GlcNAc(b1-4)GlcNAc
# Outline: as §1
# [23] = target: Gal(b1-4)GlcNAc(b1-3)Gal(b1-4)GlcNAc(b1-2)Man(a1-3)[Gal(b1-4)GlcNAc(b1-3)Gal(b1-4)GlcNAc(b1-2)Man(a1-6)]Man(b1-4)GlcNAc(b1-4)GlcNAc
# Outline: as §1
# [24] = target: Gal(b1-4)GlcNAc(b1-3)Gal(b1-4)GlcNAc(b1-2)Man(a1-3)[Gal(b1-4)GlcNAc(b1-3)Gal(b1-4)GlcNAc(b1-2)Man(a1-6)]Man(b1-4)GlcNAc(b1-4)[Fuc(a1-6)]GlcNAc
# Outline: as §1
# [25] = target: Gal(b1-4)GlcNAc(b1-3)Gal(b1-4)GlcNAc(b1-3)Gal(b1-4)GlcNAc(b1-2)Man(a1-3)[Gal(b1-4)GlcNAc(b1-3)Gal(b1-4)GlcNAc(b1-3)Gal(b1-4)GlcNAc(b1-2)Man(a1-6)]Man(b1-4)GlcNAc(b1-4)GlcNAc
# Outline: as §1
# [26] = target: Gal(b1-4)GlcNAc(b1-3)Gal(b1-4)GlcNAc(b1-3)Gal(b1-4)GlcNAc(b1-2)Man(a1-3)[Gal(b1-4)GlcNAc(b1-3)Gal(b1-4)GlcNAc(b1-3)Gal(b1-4)GlcNAc(b1-2)Man(a1-6)]Man(b1-4)GlcNAc(b1-4)[Fuc(a1-6)]GlcNAc
# Outline: as §1
# [27] = target: Gal(b1-4)GlcNAc(b1-3)[Fuc(a1-3)GlcNAc(b1-6)]Gal(b1-4)Glc
# Outline: as §1
binder,measurement,setting,value
B1,glycan array binding signal (z-score),[1],-0.327
same,glycan array binding signal (z-score),[2],0.448
same,glycan array binding signal (z-score),[3],-0.27
same,glycan array binding signal (z-score),[4],0.625
same,glycan array binding signal (z-score),[5],5.37
same,glycan array binding signal (z-score),[6],0.299
same,glycan array binding signal (z-score),[7],-0.331
same,glycan array binding signal (z-score),[8],-0.315
same,glycan array binding signal (z-score),[9],2.74
same,glycan array binding signal (z-score),Fuc(a1-3)GlcNAc,-0.751
same,glycan array binding signal (z-score),[10],-0.141
same,glycan array binding signal (z-score),Gal(a1-3)Gal(b1-3)GlcNAc,0.751
same,glycan array binding signal (z-score),[11],1.4
same,glycan array binding signal (z-score),[12],2.46
same,glycan array binding signal (z-score),[13],0.227
same,glycan array binding signal (z-score),[14],-0.025
same,glycan array binding signal (z-score),Gal(b1-2)Gal,-0.585
same,glycan array binding signal (z-score),[15],2.19
same,glycan array binding signal (z-score),[16],0.422
same,glycan array binding signal (z-score),[17],-0.077
same,glycan array binding signal (z-score),[18],1.39
same,glycan array binding signal (z-score),[19],-0.128
same,glycan array binding signal (z-score),[20],-0.487
same,glycan array binding signal (z-score),[21],0.057
same,glycan array binding signal (z-score),[22],-0.632
same,glycan array binding signal (z-score),[23],3.98
same,glycan array binding signal (z-score),[24],0.897
same,glycan array binding signal (z-score),[25],6.89
same,glycan array binding signal (z-score),[26],0.266
same,glycan array binding signal (z-score),[27],-0.704

# From the supplement of paper PMC8728848
